From ChEMBL document CHEMBL3433997, “St. Jude Leishmania screening dataset” (2016)

What was measured:
Type in all cases: functional
[1] = molecular target: Solute carrier family 2, facilitated glucose transporter member 1 (Homo sapiens) (UniProt P11166); test: ST_JUDE_LEISH: Cytotoxicity at 2uM final concentration against transgenic Leishmania Mexicana promastigotes LmGLUT1 that are glucose transport deficient and complemented with the human glucose transporter GLUT1. Activity is measured by DNA content using SYBR green in vitro
[2] = molecular target: Hexose transporter 1 (Plasmodium falciparum) (UniProt O97467); test: ST_JUDE_LEISH: Cytotoxicity at 2uM final concentration against transgenic Leishmania Mexicana promastigotes LmPfHT that are glucose transport deficient and complemented with the Plasmodium falciparum hexose transporter. Activity is measured by DNA content using SYBR green in vitro
[3] = molecular target: Glucose transporter (Leishmania mexicana) (UniProt O61059); test: ST_JUDE_LEISH: Cytotoxicity at 2uM final concentration against transgenic Leishmania Mexicana promastigotes LmGT2 that are glucose transport deficient and complemented with the L. Mexicana glucose transporter 2. Activity is measured by DNA content using SYBR green in vitro

Sequence of Solute carrier family 2, facilitated glucose transporter member 1 (Homo sapiens) (P11166 whole entry): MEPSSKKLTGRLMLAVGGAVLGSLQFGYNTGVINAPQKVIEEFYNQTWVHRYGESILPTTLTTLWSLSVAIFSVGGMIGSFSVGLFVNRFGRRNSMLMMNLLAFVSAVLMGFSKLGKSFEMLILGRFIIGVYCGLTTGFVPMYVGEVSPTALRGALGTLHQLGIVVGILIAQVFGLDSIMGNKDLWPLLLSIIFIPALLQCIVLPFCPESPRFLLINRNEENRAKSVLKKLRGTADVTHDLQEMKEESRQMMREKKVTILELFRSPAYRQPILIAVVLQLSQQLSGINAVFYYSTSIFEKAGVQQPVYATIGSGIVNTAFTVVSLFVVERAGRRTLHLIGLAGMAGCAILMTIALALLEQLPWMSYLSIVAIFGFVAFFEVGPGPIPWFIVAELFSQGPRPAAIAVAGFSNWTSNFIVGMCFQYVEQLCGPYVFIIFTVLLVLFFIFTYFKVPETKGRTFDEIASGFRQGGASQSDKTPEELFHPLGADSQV

Compound | inhibition [1] [%] | inhibition [2] [%] | inhibition [3] [%]
NC1CCN(Cc2ccc(-c3cccc(-c4nc5cc(F)ccc5[nH]4)c3)cc2)C1 (centres undefined) | 16.9 | 14.7 | 12.8
Cc1ccc(NC(=O)c2ccc(CN3CCCN(CCC(C)C)CC3)cc2)cc1C | 14.1 | 14.9 | 15.6
Cc1cccc(C)c1CNc1cccc(-c2nc(C)c(C)[nH]2)c1 | 5.39 | 4.77 | 1.97
CCN(CCNC(=O)Nc1cc(C(F)(F)F)cc(C(F)(F)F)c1)c1cccc(C)c1 | 5.44 | 4.69 | 5.45
CCOC(=O)c1c(SCc2cccc(F)c2F)[nH]c2ccccc2c1=O | 0.37 | -0.99 | 1.97
CC1(C)N=C(N)N=C(N)N1c1ccc(Br)cc1 | 0.61 | 1.29 | 3.63
C=CCn1c(SCC(=O)Nc2cc(C)ccc2OC)nc2sc(C)cc2c1=O | 4.32 | 3.15 | 2.13
Cn1c(-c2ccccc2)cc2c3c(N)nc(N)nc3ccc21 | 105 | 104 | 98.2
Fc1cccc(Cl)c1-c1nc(NCCC(c2ccccc2)c2ccccc2)no1 | -0.45 | 0.05 | 1.11
CC(C)C(=O)ONC1=NC(C)(C)N(OCCCOc2cc(Cl)c(Cl)cc2Cl)C(NOC(=O)C(C)C)=N1 | -0.37 | 1.64 | -0.44
CCOC(=O)c1ccc(NC(=O)Nc2cccc(-c3ccc(-c4nc5cc(F)ccc5[nH]4)cc3)c2)cc1 | 2.21 | 2.88 | 0.33
COc1ccc2nccc([C@@H](O)CN3CCC(NC(=O)c4ccc5cc[nH]c5c4)CC3)c2c1 | 4.43 | 4.82 | 1.32
Cc1cc(OCCCN2CCN(CCN3CCOCC3)CC2)ccc1NC(=O)COc1ccc(Cl)cc1C(=O)c1cc(Cl)cc(C#N)c1 | 2.6 | 0.79 | 2.48
